# “And” between values parts separate entries of the source, which are not always exact repeats. Equal entries are not always repeated. Some compounds were tested as several samples or in several runs, with calls that do not always agree. The source made the active and inactive calls. The calls were made as follows: active = hit-call score of the fitted dose curve at least 0.9, where 1 is the maximum; inactive = score below 0.9.
# Assays:
# [1] = ATG_NFI_CIS: Attagene CIS-FACTORIAL HepG2 Assay for human Nuclear Factor I (NFI) (AID 2282989); details: HepG2 cis-regulatory reporter, NFI response element transcription; actives raise or lower the signal
# In short: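 After transient transfection of HepG2 with cis-promoter reporter constructs and 24 h dosing, RNA is reverse-transcribed, amplified, 6-FAM end-labelled and HpaI-digested before capillary analysis. Bidirectional curve fitting against DMSO.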
# [2] = biological target: Myc proto-oncogene protein (Homo sapiens) (UniProt P01106); experiment: ATG_Myc_CIS: Attagene CIS-FACTORIAL HepG2 Assay for human Myelocytomatosis (Myc) Proto-Oncogene Transcription Factor (AID 2282990); details: HepG2, Attagene cis-reporter transcription factor activity; actives raise or lower the signal
# Chain of Myc proto-oncogene protein (Homo sapiens) (P01106 whole entry, looked up, the tested form may be a part): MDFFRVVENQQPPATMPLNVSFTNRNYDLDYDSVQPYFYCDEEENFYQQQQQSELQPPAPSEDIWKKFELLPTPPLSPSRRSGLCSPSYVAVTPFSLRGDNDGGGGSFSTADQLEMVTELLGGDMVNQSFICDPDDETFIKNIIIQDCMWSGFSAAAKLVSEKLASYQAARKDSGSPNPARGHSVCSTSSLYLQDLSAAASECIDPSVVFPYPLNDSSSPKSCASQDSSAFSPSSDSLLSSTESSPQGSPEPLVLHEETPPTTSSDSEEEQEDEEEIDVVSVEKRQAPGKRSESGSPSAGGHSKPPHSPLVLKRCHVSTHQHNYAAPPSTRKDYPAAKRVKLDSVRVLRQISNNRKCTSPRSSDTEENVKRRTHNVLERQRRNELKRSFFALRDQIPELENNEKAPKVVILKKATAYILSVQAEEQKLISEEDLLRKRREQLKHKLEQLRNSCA
# In short: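 After 24 h chemical treatment of HepG2 cells carrying multiplexed cis-regulated reporter constructs, reporter transcripts quantified by RT-PCR and capillary electrophoresis of fluorescent fragments. Gain or loss fitted against DMSO baseline.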
# [3] = ATG_NF_kB_CIS: Attagene CIS-FACTORIAL HepG2 Assay for human Nuclear Factor Kappa B (NF-kB) (AID 2282991); details: HepG2 Attagene cis-factorial NF-kB reporter mRNA; actives raise or lower the signal
# In short: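 HepG2 cells transiently transfected with multiplexed cis-element reporter units measuring endogenous transcription factor activity; reporter mRNA read 24 h after dosing by RT-PCR, fluorescent labelling, HpaI digestion and capillary electrophoresis. Bidirectional fit against DMSO baseline.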
# [4] = ATG_NRF2_ARE_CIS: Attagene CIS-FACTORIAL HepG2 Assay for human Nuclear Factor Erythroid 2 Related Factor 2 (NFR2) response to Antioxidant Response Elements (ARE) (AID 2282992); details: HepG2 Attagene ARE/NRF2 reporter, transcription factor activity; actives raise or lower the signal
# In short: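 Transient MRTU transfection of HepG2; 24 h compound exposure; TriZol RNA, RT with oligo(dT), PCR, 6-FAM primer extension, HpaI cut, CE. Bidirectional fit vs DMSO.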
# [5] = BSK_3C_TissueFactor: BioMAP Diversity Plus: 3C Assay for Tissue Factor Biomarker Activity (AID 2282997); details: BioMAP 3C HUVEC, tissue factor biomarker readout; actives raise or lower the signal
# In short: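 ELISA read-out of Tissue Factor levels on human umbilical vein endothelium collected 24 h after chemical dosing. Gain or loss of signal was fitted relative to DMSO.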
# [6] = BSK_3C_uPAR: BioMAP Diversity Plus: 3C Assay for Urokinase-type plasminogen activator receptor (uPAR) Biomarker Activity (AID 2282998); details: BioMAP 3C HUVEC, uPAR biomarker ELISA; actives raise or lower the signal
# In short: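 Endothelial primary cells of human umbilical vein origin received test chemical; 24 h later uPAR was assayed by ELISA. Fitting was bidirectional, DMSO as negative control.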
# [7] = BSK_3C_VCAM1: BioMAP Diversity Plus: 3C Assay for Vascular cell adhesion molecule 1 (VCAM1) Biomarker Activity (AID 2282999); details: BioMAP 3C HUVEC, VCAM1 ELISA, cytokine-stimulated; actives raise or lower the signal
# In short: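 Endothelial cells from human umbilical vein are treated with test chemical. At 24 h, VCAM-1 is measured by ELISA, and responses in either direction are fitted relative to DMSO.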
# [8] = BSK_4H_Eotaxin3: BioMAP Diversity Plus: 4H Assay for Eotaxin 3 Biomarker Activity (AID 2283000); details: primary human endothelial cells (HUVEC); actives raise or lower the signal;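 as to outcome: CCL26 protein level quantified by ELISA in parallel with SRB cytotoxicity check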
# In short: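 Chemicals were added to human umbilical vein endothelium cultures, and Eotaxin-3 was quantified by ELISA at 24 h. Values were derived by bidirectional fitting with DMSO serving as negative control and activity baseline.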
# [9] = ATG_Oct_MLP_CIS: Attagene CIS-FACTORIAL HepG2 Assay for human Octamer-Binding Transcription Factor (Oct) (AID 2282993); details: HepG2 Attagene cis-factorial Oct reporter, mRNA; actives raise or lower the signal
# In short: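 Cells of the HepG2 line express promoter-controlled reporter sequences whose mRNA levels, after 24 h treatment, are measured by RT-PCR and capillary electrophoresis. Increases and decreases are scored relative to DMSO.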
# [10] = biological target: Cellular tumor antigen p53 (Homo sapiens) (UniProt P04637); experiment: ATG_p53_CIS: Attagene CIS-FACTORIAL HepG2 Assay for human p53 Transcription Factor (AID 2282994); details: HepG2 p53 cis-element reporter, Attagene mRNA; actives raise or lower the signal
# Chain of Cellular tumor antigen p53 (Homo sapiens) (P04637 whole entry, looked up): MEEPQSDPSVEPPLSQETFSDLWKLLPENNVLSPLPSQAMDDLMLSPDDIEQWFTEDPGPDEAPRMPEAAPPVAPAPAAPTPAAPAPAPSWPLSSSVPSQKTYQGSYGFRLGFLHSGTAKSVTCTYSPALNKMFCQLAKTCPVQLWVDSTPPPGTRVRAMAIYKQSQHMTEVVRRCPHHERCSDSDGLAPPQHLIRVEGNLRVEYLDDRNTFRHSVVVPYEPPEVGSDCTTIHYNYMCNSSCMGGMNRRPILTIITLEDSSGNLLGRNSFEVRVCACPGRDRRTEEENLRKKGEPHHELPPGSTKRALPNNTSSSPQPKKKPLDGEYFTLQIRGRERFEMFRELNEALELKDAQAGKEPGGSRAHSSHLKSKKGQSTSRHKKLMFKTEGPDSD
# In short: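 HepG2, transient MRTU transfection (cis promoter elements, endogenous TFs); 24 h dosing; RNA isolation, RT-PCR, 6-FAM primer extension, HpaI digest, CE fluorescence; bidirectional fit vs DMSO.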
smiles,measurement,setting,value
CC#C[C@]1(O)CC[C@H]2[C@@H]3CCC4=CC(=O)CCC4=C3[C@@H](c3ccc(N(C)C)cc3)C[C@@]21C,AC50,[1],153 µM (active) and 64.1 µM (active) and 34.2 µM (active)
same,outcome,[1],inactive
same,AC50,[2],160 µM (active) and 100 µM (active)
same,outcome,[2],inactive
same,AC50,[3],67.9 µM (active)
same,outcome,[3],inactive
same,AC50,[4],28.1 µM (active) [middle of 4 runs]
same,outcome,[5],inactive
same,AC50,[6],31.2 µM (active)
same,AC50,[7],32.2 µM (active)
same,AC50,[8],38.1 µM (active)
CC(O)C(=O)O (stereo unspecified),outcome,[1],inactive
same,outcome,[2],inactive
same,outcome,[3],inactive
same,outcome,[4],inactive
same,outcome,[9],inactive
same,outcome,[10],inactive
CCCCC[C@H](O)CC(=O)CCc1ccc(O)c(OC)c1,outcome,[1],inactive
same,outcome,[2],inactive
same,outcome,[3],inactive
same,AC50,[4],29.9 µM (active)
same,outcome,[9],inactive
same,outcome,[10],inactive
CCCCCCCCOC(=O)CCCCCCCCC(=O)OCCCCCCCC,outcome,[1],inactive
same,outcome,[2],inactive
same,outcome,[3],inactive
same,outcome,[4],inactive
same,outcome,[9],inactive
same,outcome,[10],inactive
same,outcome,[5],inactive
same,outcome,[6],inactive
same,outcome,[7],inactive
O=C(OCCOCCOC(=O)c1ccccc1)c1ccccc1,outcome,[1],inactive
same,outcome,[2],inactive
same,outcome,[3],inactive
same,outcome,[4],inactive
same,outcome,[9],inactive
same,outcome,[10],inactive
same,outcome,[5],inactive
same,outcome,[6],inactive
same,outcome,[7],inactive
Cc1ccc(S(=O)(=O)O)c(C)c1,outcome,[1],inactive
same,outcome,[2],inactive
same,outcome,[3],inactive
same,outcome,[4],inactive
same,outcome,[9],inactive
same,outcome,[10],inactive
CN1CCN(c2ccccc2/C=C2\SCCN(c3ccc(Cl)c(Cl)c3)C2=O)CC1,outcome,[1],inactive
same,outcome,[2],inactive
same,outcome,[3],inactive
same,AC50,[4],3.7 µM (active)
same,outcome,[9],inactive
same,outcome,[10],inactive
same,AC50,[5],6.4 µM (active)
same,AC50,[6],16.2 µM (active)
same,outcome,[7],inactive
CN(C)C=O,outcome,[1],inactive
same,outcome,[2],inactive
same,outcome,[3],inactive
same,outcome,[4],inactive
same,outcome,[9],inactive
same,outcome,[10],inactive
same,outcome,[5],inactive
same,outcome,[6],inactive
same,outcome,[7],inactive
O=C(/C=C/c1ccc(O)cc1)CC(=O)/C=C/c1ccc(O)cc1,outcome,[1],inactive
same,outcome,[2],inactive
same,outcome,[3],inactive
same,AC50,[4],2.65 µM (active)
same,outcome,[9],inactive
same,outcome,[10],inactive
CCCOc1sc(C(=O)N2CCC(c3cc(CN)ccc3F)CC2)c(C)c1Br,outcome,[1],inactive
same,outcome,[2],inactive
same,outcome,[3],inactive
same,AC50,[4],1.49 µM (active)
same,outcome,[9],inactive
same,outcome,[10],inactive
same,AC50,[5],9.59 µM (active)
same,AC50,[6],5.41 µM (active)
same,AC50,[7],7.38 µM (active)
Oc1cc2ccccc2c2ccccc12,outcome,[1],inactive
same,outcome,[2],inactive
same,outcome,[3],inactive
same,outcome,[4],inactive
same,outcome,[9],inactive
same,outcome,[10],inactive
same,AC50,[5],8.37 µM (active)
same,AC50,[6],11.2 µM (active)
same,AC50,[7],8.07 µM (active)
NCC(F)(F)C(F)(F)C(F)(F)C(F)(F)C(F)(F)C(F)(F)C(F)(F)F,outcome,[1],inactive
same,outcome,[2],inactive
same,outcome,[3],inactive
same,outcome,[4],inactive
same,outcome,[9],inactive
same,outcome,[10],inactive
same,outcome,[5],inactive
same,outcome,[6],inactive
same,outcome,[7],inactive
O=c1c(-c2ccc(O)cc2)coc2cc(O)ccc12,outcome,[1],inactive
same,outcome,[2],inactive
same,outcome,[3],inactive
same,outcome,[4],inactive
same,AC50,[9],100 µM (active)
same,outcome,[9],inactive
same,outcome,[10],inactive
same,AC50,[5],15.7 µM (active)
same,outcome,[6],inactive
same,outcome,[7],inactive
same,outcome,[8],inactive
CCC(=C(c1ccc(O)cc1)c1ccc(OCCN(C)C)cc1)c1ccccc1,outcome,[1],inactive
same,AC50,[2],13.1 µM (active)
same,outcome,[2],inactive
same,outcome,[3],inactive
same,AC50,[4],5.93 µM (active) and 1.95 µM (active) and 1.77 µM (active)
same,outcome,[4],inactive
same,AC50,[9],7.1 µM (active) and 11.1 µM (active)
same,outcome,[9],inactive
same,AC50,[5],11 µM (active)
same,AC50,[6],7.66 µM (active)
same,AC50,[7],11.9 µM (active)
same,AC50,[8],7.42 µM (active)
O=C1OC2(c3ccccc31)c1cc(Br)c(O)c(Br)c1Oc1c2cc(Br)c(O)c1Br,outcome,[1],inactive
same,outcome,[2],inactive
same,outcome,[3],inactive
same,outcome,[4],inactive
same,AC50,[9],66.2 µM (active)
same,outcome,[9],inactive
COc1cc(CCC(=O)CC(=O)CCc2ccc(O)c(OC)c2)ccc1O,outcome,[1],inactive
same,outcome,[2],inactive
same,outcome,[3],inactive
same,AC50,[4],24.8 µM (active)
same,AC50,[9],68.8 µM (active)
same,AC50,[10],100 µM (active)
CCCCCCCCCCCCCC[N+](C)(C)C,outcome,[1],inactive
same,outcome,[2],inactive
same,outcome,[3],inactive
same,AC50,[4],5 µM (active) and 6.55 µM (active)
same,AC50,[9],11.1 µM (active)
same,outcome,[9],inactive
same,outcome,[10],inactive
same,AC50,[5],5.43 µM (active)
same,AC50,[6],1.25 µM (active)
same,AC50,[7],4.71 µM (active)
CCCCCCCCCCCCCCCS(=O)(=O)Oc1ccccc1,outcome,[1],inactive
same,outcome,[2],inactive
same,outcome,[3],inactive
same,outcome,[4],inactive
same,outcome,[9],inactive
same,outcome,[10],inactive
same,outcome,[5],inactive
same,outcome,[6],inactive
same,outcome,[7],inactive
CC(C)(C)c1cccc(C(C)(C)C)c1O,AC50,[1],159 µM (active)
same,AC50,[2],152 µM (active)
same,outcome,[3],inactive
same,AC50,[4],167 µM (active)
same,AC50,[9],166 µM (active)
same,AC50,[10],177 µM (active)
same,outcome,[5],inactive
same,outcome,[6],inactive
same,outcome,[7],inactive
